From PubChem
APP transl inh = APP translation inhibition | inhibition, % at 2 µM | AID 1285 | SH-SY5Y APP 5'UTR-luciferase reporter, luminescence | 190,000 tested, 0.82% active;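 active = inhibition above a set limit, derived from the sample mean plus 3 SD, cut at about 45% in these data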
IEC-6 cytotox = kills IEC-6 intestinal cells in KLF5 counter-screen | 290,000 tested, 0.78% active | inhibition, % at 5 µM | IEC-6 cytotoxicity, luminescence viability; in the data active = inhibition above about 22%
aSyn 5UTR inh = MLPCN primary screen, SNCA 5' untranslated region. alpha-synuclein 5'UTR reporter, inhibitor activity. inhibition, % (tested at 7.5 µM). 300,000 tested, 0.82% active. AID 1813; in the data active = inhibition above about 60%;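 also: H4 neuroglioblastoma cells stably carrying SNCA 5'UTR luciferase fusion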
Ba/F3 V617F tox = lowers viability of Ba/F3 cells expressing EpoR and JAK2V617F. ATP luminescence. inhibition, % at 5.6 µM. 220,000 tested, 1.1% active. AID 1446;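 active = inhibition above the campaign mean plus 3 SD over all tested compounds, cut at about 24% in these data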;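 also: cytokine-independent growth of Ba/F3 cells driven by EpoR plus mutant JAK2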
BaF3 tox = counter-screen for JAK2V617F inhibitors: parental Ba/F3 viability inhibitors; CellTiter-Glo ATP luminescence; inhibition, % at 5.6 µM; 220,000 tested, 1.1% active;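 active = inhibition above a per-campaign cutoff, the mean inhibition of all tested compounds plus 3 SD, cut at about 27% in these data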
KLF5 inh = kruppel-like factor 5 inhibition; DLD-1 KLF5 promoter-luciferase reporter, luminescence; AID 1700; 290,000 tested, 0.23% active; inhibition, % at 5 µM;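 active = inhibition above a per-plate limit of that plate's mean compound inhibition plus 3 SD, cut at about 60% in these data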;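 also: higher means less KLF5 promoter-driven luciferase light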
A number is an active result; n = inactive; x = no result given. Shown are actives, neighbours in structure and some others; about 2.2% of the full set was active somewhere.

SMILES | APP transl inh | IEC-6 cytotox | aSyn 5UTR inh | Ba/F3 V617F tox | BaF3 tox | KLF5 inh
CCOC(=O)CSc1nc2ccc(N3CCOCC3)cc2c(=O)n1Cc1ccccc1 | 78 | n | n | n | n | n
Cc1cc(C)c(C)c(S(=O)(=O)NCc2cccnc2)c1C | n | n | n | n | n | n
C/C=C(\C)CN1CCC(n2nccc2NC(=O)CCCc2ccccc2)CC1 | x | n | n | x | x | n
Clc1cccc(CN2CCCCCC2)c1 | x | n | n | x | x | n
Cn1c(C(=O)N2CCCC(C(=O)N3CCN(C(=O)c4ccco4)CC3)C2)cc2sccc21 (centres undefined) | n | n | x | n | n | n
O=C(c1ccc([N+](=O)[O-])s1)N1CCN(c2ccc(C(F)(F)F)cn2)CC1 | x | n | n | x | x | n
C/C(=N\N1CCN(C2c3ccccc3-c3ccccc32)CC1)c1cccnc1 | n | n | n | n | n | n
S=C(Nc1ccccc1)Nc1nc2ccccc2n1CCOc1ccc(Cl)cc1 | n | n | n | n | n | n
COc1ccc(/C=N\NC(=O)c2ccccc2Br)cc1COc1ccccc1 | x | n | n | x | x | n
COC(=O)c1cccc(NC(=O)NC(=O)c2ccccc2Cl)c1 | x | n | 94.8 | n | n | n
Cc1ccc(C(=O)/C=C/C(=O)c2ccc(C)cc2)cc1 | 66 | n | n | n | n | n
S=c1sc2c(Cl)ncnc2n1-c1ccccc1 | 65 | n | 93 | n | n | n
COCC1CCN(C(=O)c2ccc3oc(Cc4ccc(Cl)cc4)nc3c2)C1 (centres undefined) | x | n | n | x | x | n
Clc1ccc(-c2c[n+](Cc3ccc(Cl)cc3Cl)c3n2CCCCC3)cc1 | x | n | n | 73 | 73 | n
CCOn1c(-n2nc(C)cc2C)nc2ccccc2c1=O | n | n | n | n | n | n
CCCc1cc(=O)oc2cc(C)cc(OC(C)C(=O)NCCCn3ccnc3)c12 (centres undefined) | x | n | n | x | x | n
Cc1cc(C)cc(C(=O)OCC(=O)NCc2cccs2)c1 | n | n | n | n | n | n
CSc1ccccc1NC(=O)c1c(Br)cnn1C | 51 | n | n | n | n | n
Cc1c(Cl)ccc2c(C(=O)NCCN3CCCCC3)cc(-c3ccccn3)nc12 | n | n | n | n | n | n
CCCC(=O)NC(c1ccc2c(c1)OCO2)c1cc(Cl)c2cccnc2c1O (centres undefined) | 75 | n | 80 | n | n | n
CCCn1cc(CN2CCCC(C(=O)c3ccc4c(c3)OCO4)C2)c(C)n1 (centres undefined) | x | n | n | x | x | n
CCSc1nnc(NC(=O)c2ccccn2)s1 | n | 47 | 67 | n | n | n
Cc1cccc(N2CCN(C(=O)C3CCN(c4nnc(-n5cccc5)s4)CC3)CC2C)c1 (centres undefined) | n | n | n | n | 45 | n
COc1cc2c(cc1OC)-c1cc3ccc4c(c3c[n+]1CC2)OCO4 | n | n | n | 49 | 57 | n
CSCCC(NC(=O)COc1ccccc1)C(=O)NCCOc1ccc(C)cc1 (centres undefined) | x | n | n | x | x | n
SMILES | APP transl inh | IEC-6 cytotox | aSyn 5UTR inh | Ba/F3 V617F tox | BaF3 tox | KLF5 inh
Cc1ccc(NC(=O)Nc2ccon2)cc1 | x | n | n | x | x | n
COc1ccc(CNCc2ccc(C(F)(F)F)cc2)cc1OC | x | n | n | x | x | n
Cc1cccc(CSC(Nc2ccc(F)cc2)=C(C#N)C#N)c1 | 48 | n | n | n | n | n
O=C(NCC1CCCO1)c1cc2ccccc2o1 (centres undefined) | x | n | n | x | x | n
CC(C)(C)C(=O)Cn1ncc(Cl)c(Cl)c1=O | 50 | n | n | n | n | n
O=C(Nc1ccc2oc(=O)ccc2c1)c1ccc(-c2cccc(Cl)c2)o1 | x | n | n | n | n | n
COc1ccc(N/C=C/C(=O)c2ccc(OC)c(OC)c2)cc1 | x | n | n | n | n | n
CCCCNC(=O)c1sc(=S)n2c1[nH]c(=O)c1ccccc12 | n | n | n | n | 101 | n
CCN(CC)CCOC(=O)c1ccc(NC(=O)CCCN2C(=O)S/C(=C/c3ccc(OC)cc3)C2=S)cc1 | x | n | 97 | x | x | n
COc1ccccc1-c1nnc(NC(=O)c2ccc3c(c2)OCO3)s1 | 46 | n | n | n | n | n
CN(Cc1c(F)cccc1Cl)C(=O)c1cnc2ccccc2n1 | x | n | n | x | x | n
CCSc1nnc(NC(=O)c2ccc3c(c2)OCO3)s1 | n | n | n | n | 93 | n
